High-throughput results (PubChem)
This is a sample that favours compounds with a hit; in the whole collection about 4.1% have one here.
CHT PAM: allosteric activators of human choline transporter CHT | B-score at 10 µM | CHT-expressing cells, membrane potential dye, choline EC20; hits give high values; LV-AA mutant CHT in HEK293 cells | AID 488977 | Q9GZV3 | 310,000 tested, 0.49% active;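 active means initial fluorescence not abnormally high and integrated response B-score, plate-corrected, over 3 SD above library mean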
Target sequence (Q9GZV3 whole entry, looked up): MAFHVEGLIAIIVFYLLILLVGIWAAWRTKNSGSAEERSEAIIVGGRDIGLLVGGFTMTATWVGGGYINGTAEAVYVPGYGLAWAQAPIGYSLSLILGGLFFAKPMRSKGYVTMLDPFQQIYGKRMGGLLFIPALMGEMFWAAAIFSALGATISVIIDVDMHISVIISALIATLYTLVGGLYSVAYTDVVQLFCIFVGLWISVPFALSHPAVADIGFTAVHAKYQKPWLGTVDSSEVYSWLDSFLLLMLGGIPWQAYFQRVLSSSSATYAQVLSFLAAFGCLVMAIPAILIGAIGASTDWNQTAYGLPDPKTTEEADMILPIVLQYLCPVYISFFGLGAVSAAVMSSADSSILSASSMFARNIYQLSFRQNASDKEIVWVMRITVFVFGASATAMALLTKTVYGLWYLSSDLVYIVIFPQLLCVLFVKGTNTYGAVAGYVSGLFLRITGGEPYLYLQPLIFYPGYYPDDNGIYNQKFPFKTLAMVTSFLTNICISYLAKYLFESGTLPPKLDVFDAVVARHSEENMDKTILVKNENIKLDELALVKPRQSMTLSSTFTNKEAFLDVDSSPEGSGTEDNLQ
Mot1-301 SUMO: inhibitors of SUMOylation pathway: yeast Mot1-301 growth rescue; AID 2716; S. cerevisiae Mot1-301 growth rescue, ATP luminescence, 38.5C; percent above DMSO median, 100 means doubled; 320,000 tested, 1% active; growth rescue, % at 18.8 µM;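 active means every valid replicate shows activation above 250% relative to neutral control wells; inactive means the rest, any valid replicate at or below 250%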
MEKK2 mut-MEK5: signal of MEK5 binding to mutant human MEKK2 PB1 domain | percent response, % at 10 µM | AID 1530 | bead flow cytometry, Alexa488-MEK5 binding to MEKK2 mutant | 290,000 tested, 0.35% active; in the data active means percent response above about 24%, passing the limit was not always enough
CHT block: inhibitors of human choline transporter CHT; Q9GZV3; CHT-expressing cells, membrane potential dye, choline response; hits give low values; B-score at 10 µM; 310,000 tested, 0.86% active; AID 488975;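 active means B-score over 3 SD under the library average, and starting fluorescence ratio not unusually high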;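 further: choline stimulus applied at its EC90 after an EC20 pre-addition; B-score computed on integrated fluorescence ratio after choline addition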
MEKK3 PB1 HTS: raises or lowers MEK5 binding to the human MEKK3 PB1 domain. binding response (% of control), % at 10 µM. Q99759. bead-based flow cytometry, Alexa488-MEK5 binding to MEKK3; actives lie on both sides; 0 = blocked by unlabeled MEK5, 100 = vehicle. 290,000 tested, 1.4% active;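 active means binding response more than 3 SD above or below the average of its plate-row segment, actives on both sides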;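 further: Alexa488 bead fluorescence after subtracting the streptavidin-only scavenger bead signal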
MEKK2wt PB1 HTS: raises or lowers MEK5 binding to wildtype human MEKK2 PB1 domain. Q9Y2U5. binding response (% of control), % at 10 µM. 290,000 tested, 1.1% active. bead flow cytometry, Alexa488-MEK5 binding to MEKK2 WT; actives lie on both sides. AID 1531; in the data active means binding response below about 67% or above about 130%
MEKK2wt confirm: raises or lowers MEK5 binding to wildtype human MEKK2, retest. shares compounds with MEKK3 PB1 HTS. AID 1892. bead flow cytometry, Alexa488-MEK5 binding to MEKK2 WT; actives lie on both sides. binding response (% of control), % at 10 µM. 5,900 tested, 2.4% active; in the data active means binding response below about 16% or above about 210%; inactive means in between
MEKK2mut-MEK5: signal of MEK5 binding to mutant human MEKK2, retest. 5,900 tested, 2% active. AID 1893. shares compounds with MEKK3 PB1 HTS. percent response, % at 10 µM. bead flow cytometry, Alexa488-MEK5 binding to MEKK2 mutant; in the data active means percent response mostly above about 71%, no sharp cut-off; inactive means mostly below about 38%;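 further: higher means compound restores mutant binding toward wildtype level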
MEKK3-MEK5 inh: confirmation of inhibitors of MEK5 binding to human MEKK3; shares compounds with MEKK3 PB1 HTS; bead flow cytometry, Alexa488-MEK5 binding to MEKK3; hits give low values; binding response (% of control), % at 10 µM; 5,900 tested, 1.8% active;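 active means binding response below 72% of control, or above a set upper limit, though filed actives all read lower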
Numbers stand for hits; – = inactive; · = not tested or not shown; [ ] = another dose, or the depositor's remark.

SMILES	CHT PAM	Mot1-301 SUMO	MEKK2 mut-MEK5	CHT block	MEKK3 PB1 HTS	MEKK2wt PB1 HTS	MEKK2wt confirm	MEKK2mut-MEK5	MEKK3-MEK5 inh
CC(=O)NC1C(=O)N=C(SC(C)C(=O)Nc2cccc(Cl)c2)NC1=O (centres undefined)	–	–	–	–	–	–	·	·	·
COc1ccc(NS(=O)(=O)c2cc([N+](=O)[O-])ccc2N/N=C\c2c(C)[nH]c3ccccc23)cc1	–	–	–	–	–	–	·	·	·
O=C(O)COc1ccccc1/C=N/NC(=O)CSc1nnc(SCc2ccc(Cl)cc2)s1	–	–	–	–	130.0	–	–	–	–
COc1ccc(NC(=O)c2nc[nH]c2C(=O)NCC(=O)OC(C)(C)C)cc1	–	–	–	–	50[inhibitor]	–	–	–	–
C=CCOc1ccc(C2N3CC4(CC)CN2CC(CC)(C3)C4=O)cc1 (centres undefined)	–	·	–	–	82.0[inhibitor]	–	–	–	–
Cc1ccc(NC(=O)CSc2nc(-c3ccco3)nc3cc(=O)[nH]n23)c(Cl)c1	–	–	–	–	–	–	·	·	·
Cc1ccc2c(CC(=O)OCc3csc(C)n3)coc2c1	–	–	–	–	3.0[inhibitor]	3.0[inhibitor]	–	–	–
COc1cccc(NC(=O)c2nc3ncccn3n2)c1	–	–	–	–	2.0[inhibitor]	2.0[inhibitor]	–	–	–
COc1ccc(C23CC4CC(CC(C4)C2)C3)cc1C(=O)NCCN(C)C	–	–	–	–	–	140	–	–	–
COc1ccc([N+](=O)[O-])cc1NC(=O)CSc1ccc2ccccc2c1	–	–	–	–	148.0	–	–	–	–
Cc1ccc(CSCC(=O)NCc2cccnc2)cc1	–	–	–	–	137	–	–	–	–
CC(=O)Nc1cccc(/C(C)=N/N2C(C)CCCC2C)c1 (centres undefined)	–	–	–	–	–	–	·	·	·
CCOc1ccc(Cl)cc1Nc1nc(NCCO)nc(N2CCCC2)n1	–	–	–	–	–	–	·	·	·
Cc1nn2c(COc3ccc(NC(=O)c4ccccc4)cc3)nnc2c2ccccc12	–	–	–	–	147.0	–	–	–	–
O=C(c1ccccc1O)N1N=C(C(F)(F)F)CC1(O)c1ccc([N+](=O)[O-])cc1 (centres undefined)	–	–	–	–	–	–	·	·	·
O=S(=O)(c1cccc(F)c1)N1CCN(Cc2ccc3c(c2)OCO3)CC1	–	–	–	–	58[inhibitor]	–	–	–	–
CCN(CC)S(=O)(=O)c1ccc(OCC(=O)NCc2ccccc2)cc1	–	–	–	–	27[inhibitor]	38[inhibitor]	–	–	–
O=[N+]([O-])c1ccc(-c2n(-c3ccccn3)c3ccccc3[n+]2-c2ccccn2)cc1	–	–	–	–	–	–	·	·	·
COc1ccc(OCC(=O)Nc2ccc(S(=O)(=O)N3CCCC3)cc2)cc1	–	–	–	–	–	–	·	·	·
CCOC(=O)c1ccc(NS(=O)C23CC4CC(CC(C4)C2)C3)cc1 (centres undefined)	–	–	–	–	–	-6.0[inhibitor]	–	–	–
O=C(NC(=S)NNC(=O)c1ccccc1O)c1ccccc1	–	–	–	–	–	–	·	·	·
CC1CCN(C(=O)C2CCC(C)(C(=O)O)C2(C)C)CC1 (centres undefined)	–	–	–	–	135.0	–	–	–	–
CCOc1ccc(C(=O)NCC(=O)N2CCCCCCC2)cc1	·	–	·	·	·	·	·	·	·
COc1cc2c(cc1OC)C(c1ccc(-c3cc(Cl)ccc3Cl)o1)=NCC2	–	–	–	–	–	–	·	·	·
COc1cccc(CNc2ccccn2)c1O	–	–	–	–	–	–	·	·	·
